Results on 15 compounds are retold here after PubChem BioAssay.

The nature of assay [1]: hESC survival regulators, cell-based (AID 493140).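 Further: cells exposed to compounds for four days before counting.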 Particulars: human embryonic stem cell survival screen; stronger effect = higher value.
Assay [2] in a line: sensitizers of A549 cells to miR-34 induction, primary screen, imaging, A549 dox-inducible miR-34, nuclei and caspase counts (AID 1347080;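 active means compounds whose cell count with miR-34 switched on is under 0.7 times the count with it off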). The conditions noted are these: A549 miR-34 inducible, Hoechst nuclei count, 48 h.
Assay [3] is described as follows: inhibitors of Cryptococcus chitosan production, flow cytometry, Cibacron Brilliant Red staining (AID 1347148).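 Further: compound exposure lasted three days at 37 degrees C.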 Particulars: Cryptococcus neoformans chitosan, stronger effect = lower value; at 10 µM unless noted. (In general: In flow cytometry, cells or beads pass a laser one at a time.)
A short description of assay [4]: circadian clock period modulators, cell-based, LOPAC library, luminescence reporter (AID 2774).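 Further: values are relative to mean of DMSO wells on each plate.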 Particulars: circadian reporter cells, at 7 µM, actives lie on both sides.
Assay [5] is described as follows: liver-stage malaria parasite growth inhibition, primary screen, cell-based, HepG2, luciferase luminescence, HepG2 viability (AID 624349; in the data active means parasite load remaining mostly below about 12%, no sharp cut-off; inactive means mostly above about 10%;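 further: 100% = mean of DMSO negative control wells on the same plate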). The conditions noted are these: P. berghei liver stage in HepG2, luciferase luminescence, concentration not given here; parasite load remaining: stronger effect = lower value; viability: measured here: HepG2 viability without parasites.
Assay [6] relates to Hepatitis C virus NS3 helicase. The assay is described as follows: HCV NS3 helicase inhibitors, primary screen, biochemical, fluorescence polarization, LOPAC1280 library (AID 687035; in the data active means inhibition above about 37%). The conditions noted are these: Purified HCV NS3 helicase, Cy5-dT15 ssDNA binding fluorescence polarization; stronger effect = higher value; concentration not given here. Background: In fluorescence polarisation assays a small probe gives low polarisation when free and higher when bound to something large.

Assay [7] in a line: Cy5 fluorescence quenching or enhancement artefacts, artefact control for HCV NS3 helicase inhibitor project, biochemical, LOPAC1280 (AID 687037). Particulars: Cy5-DNA-NS3h complex fluorescence interference counterscreen.
Assay [8] is described as follows: phospholipid biosynthesis inhibitors in animal cells, primary screen, cell-based, LOPAC library, screen 4 (AID 1347384). Particulars: phospholipid biosynthesis inhibition screen, at 10 µM.
Assay [9] is described as follows: survival rescue of mitochondrial mutant cells in low glucose, primary screen, MELAS cybrids, Rieske KO mouse fibroblasts, CellTiter-Glo (AID 1508586;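 active means mean z-score across replicates of 1.96 or higher in either the MELAS or the Rieske mutant cell line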;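 further: z relative to plate mean and SD of compound and empty wells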). Background: ATP-based viability assays read luminescence as a measure of living cells.
Assay [10] in a line: viability rescue of complex I mutant cybrids, primary screen, cell-based, galactose medium, ATP luminescence (AID 1645843;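 active means z-score of at least 1.8 in each of two replicates, scored against plate mean and spread of sample wells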;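 further: positive z means more ATP and so rescue of galactose-driven cybrid death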). The conditions noted are these: complex I mutant cybrid cells, 72 h, stronger effect = higher value.
Assay [11] in a line: modifiers of HSF1 nuclear foci, imaging, Selleck Cancer Library (AID 1347162; in the data active means plate-normalised HSF1 focus index below about 0.46). The conditions noted are these: human cells, at 10 µM; SSMD: measured here: HSF1 foci SSMD mean; cell count: measured here: cell number; plate-normalised HSF1 focus index: stronger effect = lower value.
Where [12] appears, read: stronger effect = lower value, cell number ratio, induced over uninduced.
Where [13] appears, read: measured here: relative caspase fold change +Dox/-Dox.
[14] abbreviates: measured here: total cells with miR-34 induction, stronger effect = lower value.
The mark [15] stands for this setting: measured here: total cells without miR-34 induction.
The mark [16] stands for this setting: MELAS cybrid survival, CellTiter-Glo 48 h, stronger effect = higher value.
The mark [17] stands for this setting: Rieske KO mouse fibroblast survival, CellTiter-Glo 72 h.

Values joined by “and” are separate entries in the source; they are usually repeats but may differ in a detail not shown here. Identical values can stand only once. Active and inactive are the calls of the source. Unless noted, how the calls were made is not given here.

As for `CCCCC/C=C\C/C=C\C/C=C\CCCCCCC(=O)O`, the survival in assay [1] was 92.4 (inactive). Moreover, the fold change is 1.02 (inactive) and 1.05 (inactive) in assay [2] (setting [12]); 1.28 and 1.4 in [2] (setting [13]). The cell count in [2] (setting [14]) was 5830 and 6270; in [2] (setting [15]) it was 5710 and 6000. Moreover, the fold fluorescence in assay [3] was 4.94 (inactive).
In the case of `COc1ccccc1N1CCN(CCCCNC(=O)c2ccc3ccccc3c2)CC1`, the period change in assay [4] was 0.185 h (inactive). Besides, the parasite load remaining in [5] was 110% (inactive) and 55% (inactive). The viability – broadly, a read-out of living cells in per cent, often relative to untreated cells – in assay [5] was 97.7% and 74.2%. Besides, the inhibition (as a rule, the change of the read-out against control, counted positive when it falls) in assay [6] is -1% (inactive). The fluorescence ratio (interference) in assay [7] was 1 (inactive). Also, the fold change in [2] (setting [12]) is 1.04 (inactive) and 0.819 (inactive); in assay [2] (setting [13]), 1.41 and 1.7. For the same compound, the cell count in assay [2] (setting [14]) was 7170 and 7370; in assay [2] (setting [15]), 6900 and 9000. Besides, the result in assay [8] was inactive. Further, the z-score is -0.843 (inactive) in assay [9] (setting [16]), 0.134 in assay [9] (setting [17]) and -0.51 (inactive) in assay [10].
Take `CCCCC/C=C\C/C=C\CCCCCCCCCC(=O)O`: in assay [1], the survival is 74.2 (inactive). Further, the fold change in assay [2] (setting [12]) was 0.992 (inactive) and 1.02 (inactive); in assay [2] (setting [13]) it was 0.988 and 0.888. Moreover, the cell count in assay [2] (setting [14]) is 6110 and 5920; in assay [2] (setting [15]) it was 6160 and 5820. Also, in assay [3], the fold fluorescence is 3.91 (inactive).
For the compound `NC(N)=NCc1cccc(I)c1`, the period change in assay [4] was 0.01 h (inactive). Moreover, the survival in assay [1] is 4 (inactive). In addition, the parasite load remaining in [5] was 28.4% (inactive) and 43.8% (inactive). Also, the viability in assay [5] is 121% and 78.9%. The inhibition in assay [6] is -5% (inactive). Also, the fluorescence ratio (interference) in [7] is 0.9 (inactive). Moreover, the fold change in assay [2] (setting [12]) was 1.1 (inactive) and 0.739 (inactive); in assay [2] (setting [13]), 0.666 and 1.95. Also, the cell count is 8720 and 5880 in [2] (setting [14]); 7960 in assay [2] (setting [15]). Also, the outcome in assay [8] was inactive. Besides, the z-score in [9] (setting [16]) was -0.124 (inactive); in assay [9] (setting [17]), -0.101; in assay [10], -0.305 (inactive).
For the compound `O=C(O)CCC/C=C\CC1C2CCC(O2)C1CNNC(=O)Nc1ccccc1` (stereo not drawn), in [1], the survival is 88.6 (inactive). Further, the fold change in [2] (setting [12]) is 0.964 (inactive) and 0.895 (inactive); in assay [2] (setting [13]), 1.45 and 1.09. The cell count in [2] (setting [14]) is 5700 and 5510; in [2] (setting [15]), 5910 and 6160. The fold fluorescence in [3] was 4.39 (inactive).
For `CCCCC/C=C/C=C1/C(=O)C=C[C@@H]1C/C=C\CCCC(=O)O`, the survival in assay [1] is 82.2 (inactive). Further, the fold change in [2] (setting [12]) is 1.04 (inactive) and 0.838 (inactive) and 1.58 (inactive); in assay [2] (setting [13]) it was 1.45 and 1.36 and 1.03. In addition, the cell count in assay [2] (setting [14]) is 5600 and 6330 and 6250; in assay [2] (setting [15]), 5380 and 7550 and 3960. Besides, the fold fluorescence in [3] was 6.54 (inactive).
Turning to `CO[C@H]1C[C@@H]2CC[C@@H](C)[C@@](O)(O2)C(=O)C(=O)N2CCCC[C@H]2C(=O)O[C@H]([C@H](C)C[C@@H]2CC[C@@H](O)[C@H](OC)C2)CC(=O)[C@H](C)/C=C(\C)[C@@H](O)[C@@H](OC)C(=O)[C@H](C)C[C@H](C)/C=C/C=C/C=C/1C`, the parasite load remaining in assay [5] is 55.9% (inactive). The viability in assay [5] was 106%. For the same compound, the fold change was 0.856 (inactive) and 0.953 (inactive) in [2] (setting [12]); 1.35 and 1.11 in assay [2] (setting [13]). In addition, the cell count is 3240 and 7080 in assay [2] (setting [14]); 3790 and 7430 in assay [2] (setting [15]); 7610 in assay [11]. The SSMD in assay [11] amounted to 1.27. For the same compound, the plate-normalised HSF1 focus index in assay [11] was 1.08 (inactive). The values for the z-score in [9] (setting [16]), in assay [9] (setting [17]) and in assay [10] were -0.0487 (inactive), 0.674 and 2.58 (active), respectively.
As to `CCCCCCCC/C=C\C/C=C\C/C=C\CCCC(=O)O`, the survival in assay [1] is 69.8 (inactive). Further, the fold change in assay [2] (setting [12]) was 0.997 (inactive) and 0.986 (inactive); in assay [2] (setting [13]), 1.14 and 0.749. The cell count in assay [2] (setting [14]) was 6200 and 5590; in assay [2] (setting [15]), 6220 and 5670. The fold fluorescence in assay [3] was 4.51 (inactive).
`CC/C=C\C/C=C\C/C=C\C/C=C\C/C=C\CCCC(=O)O`: the survival in assay [1] was 106 (inactive). In addition, the fold change is 0.976 (inactive) and 0.979 (inactive) in [2] (setting [12]); 0.982 and 0.878 in assay [2] (setting [13]). The cell count in assay [2] (setting [14]) was 5680 and 5960; in [2] (setting [15]), 5820 and 6080. For the same compound, in [3], the fold fluorescence is 4.6 (inactive).
For the compound `CC/C=C\C/C=C\C/C=C\C/C=C\C/C=C\C/C=C\CCC(=O)O`, in assay [1], the survival was 81.3 (inactive). The fold change in [2] (setting [12]) was 0.965 (inactive) and 0.982 (inactive); in assay [2] (setting [13]), 0.949 and 0.678. Besides, the cell count in assay [2] (setting [14]) is 5660 and 5960; in assay [2] (setting [15]) it was 5860 and 6070. Further, the fold fluorescence in assay [3] is 4.24 (inactive).
`CC(C)(C)NCC(O)COc1nsnc1N1CCOCC1` (stereo not drawn): the period change in assay [4] is -0.09 h (inactive). In addition, the inhibition in [6] was -2% (inactive). In [7], the fluorescence ratio (interference) is 1 (inactive). The fold change in assay [2] (setting [12]) was 0.926 (inactive) and 0.855 (inactive); in [2] (setting [13]), 1.26 and 0.99. Moreover, the cell count in [2] (setting [14]) is 9690 and 8250; in assay [2] (setting [15]), 10500 and 9640. Moreover, the outcome in assay [8] was inactive. Besides, the z-score in assay [9] (setting [16]) is -0.232 (inactive); in assay [9] (setting [17]), -0.152; in [10], 0.22 (inactive).
Turning to `CCCCC[C@H](O)/C=C/[C@H]1C=CC(=O)[C@@H]1CCCCCCC(=O)O`, the survival in [1] is 103 (inactive). Moreover, the fold change was 0.912 (inactive) and 0.844 (inactive) in [2] (setting [12]); 1.4 and 1.79 in assay [2] (setting [13]). In addition, the cell count in assay [2] (setting [14]) was 5980 and 4550; in [2] (setting [15]), 6560 and 5390. Besides, the fold fluorescence in assay [3] was 4.35 (inactive).
Consider `CC(C)=CCC/C(C)=C/CC/C(C)=C/CSCC(=O)O`, for which the survival in assay [1] is 89.7 (inactive). Besides, the fold change in assay [2] (setting [12]) is 0.964 (inactive) and 0.982 (inactive); in assay [2] (setting [13]), 1.23 and 1.52. In addition, the cell count in assay [2] (setting [14]) is 5900; in [2] (setting [15]), 6120 and 6010. Moreover, the fold fluorescence in assay [3] was 2.64 (inactive).
Turning to `CC(C)(C)[C@]1(O)CCN2C[C@H]3c4ccccc4CCc4cccc(c43)[C@@H]2C1`, in assay [4], the period change was 0.045 hour (inactive) and 0.1 hour (inactive). In addition, the parasite load remaining in assay [5] was 63.7% (inactive). In addition, the viability in assay [5] came out at 156%. Moreover, the inhibition in assay [6] is 0% (inactive) and -5% (inactive). The fluorescence ratio (interference) in assay [7] was 1 (inactive). The fold change in assay [2] (setting [12]) was 1.18 (inactive) and 1.07 (inactive) and 0.945 (inactive); in [2] (setting [13]), 1.07 and 1.2 and 1.29. The cell count in assay [2] (setting [14]) is 6310 and 6160 and 8940; in assay [2] (setting [15]) it was 5360 and 5740 and 9460. Further, in assay [8], the outcome was inactive. Also, the z-score in assay [9] (setting [16]) was 0.22 (inactive); in assay [9] (setting [17]), -0.23; in assay [10], -1.48 (inactive) and -1.34 (inactive) and -0.325 (inactive).
With `CC(=O)N[C@@H](CSC/C=C(\C)CC/C=C(\C)CC/C=C(\C)CCC=C(C)C)C(=O)O`, in assay [1], the survival is 106 (inactive). Further, the fold change in [2] (setting [12]) was 0.941 (inactive) and 0.949 (inactive); in assay [2] (setting [13]) it was 1.39 and 0.928. For the same compound, the cell count is 6090 and 5570 in assay [2] (setting [14]); 6470 and 5860 in assay [2] (setting [15]). The fold fluorescence in [3] was 5.22 (inactive).
